Values joined by “and” are separate entries in the source; they are usually repeats but may differ in a detail not shown here. Equal values may be shown once. About 83,000 compounds went through this panel and 20% of them were active in at least one assay; those are over-represented in the sample as a whole.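 Cell lines were cultured in 96-well plates, exposed to a single compound concentration, and assessed for percent growth 48 hours later.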 Values without a mark were called inactive. Active and inactive are the calls of the source. The calls were made as follows: active = growth percent below 10; inactive = the rest.
What follows are compounds tested on MDA-MB-468 breast (assay: NCI-60 one-dose screen, 48 h (100 = growth as untreated, 0 = no growth, -100 = all killed)). Settings: 10 µM unless noted.

| Compound | growth |
| --- | --- |
| COc1cccc2c1C(=O)c1c(O)c3c(c(O)c1C2=O)C[C@@](O)(/C(C)=N/NC(=O)c1cccc([N+](=O)[O-])c1)C[C@@H]3OC1CC(N)C(O)C(C)O1 (stereo not given in full) | -18.9% (active) |
| C1=CC(c2nn3c(-c4ccccc4)nnc3s2)=Cc2ccccc2O1 | 44.9% |
| CC(C)(C(=O)c1cccnc1)c1cccnc1 | 96.4% and 96.1% |
| N/C(=N\C(N)=N\c1nc2ccccc2s1)c1ccncc1 | 56.6% |
| COc1cc(C2=C(c3cn(C)c4ccccc34)COC2=O)cc(OC)c1OC | 16% |
| C=C1C(=O)O[C@H]2[C@H]1CC/C(COC(=O)Nc1nc3ccccc3[nH]1)=C\CC[C@@]1(C)O[C@@H]21 | 36.9% |
| COc1cc2nc3c(=O)n(CCN(C)C)cnn3c(=O)c2cc1OC | 104% |
| O=c1cc(C(F)(F)F)[nH]c(=S)[nH]1 | 110% |
| COc1ccc(NC(=O)c2sc3nc4c(cc3c2N)C(O)CCC4)cc1 (stereo not given) | 92.2% |
| CC(=O)CC(=O)OC/C=C(/C)CCC=C(C)C | 97.6% |
| CC(=O)c1ccc(Nc2nc(SCC(C)C)nc(-c3ccccc3)c2C#N)cc1 | 73.7% |
| O=C(CC(O)c1ccccc1)Nc1ccccn1 (stereo not given) | 119% |
| COc1ccc2sc3c(NCCCN(C)C)nc4ccccc4c3c(=O)c2c1 | 36.2% |
| CCCN1CC(c2ccc(OC)c(OC)c2)=C(c2cn(C(=O)OCC)c3ccccc23)C1=O | 6.47% (active) |
| COc1ccc(/C=N/NC(N)=S)cc1 | 82.6% |
| CCC(C)NC(=O)c1ccccc1C (stereo not given) | 86.7% |
| CN(C)CCNC(=O)n1cc(-c2ccncc2)c(-c2cc(O)cc(Cl)c2)n1 | 84.1% |
| COc1ccc(C[C@H](N)C(=O)N[C@@H]2[C@@H](CO)OC(n3cnc4c(N(C)C)ncnc43)[C@@H]2O)cc1 (stereo not given in full) | -70.8% (active) |
| COc1cc2c(c(OC)c1OC)-c1ccc(OC)c(=O)cc1[C@@H](NC(C)=O)CC2 | -8.64% (active) and -2.19% (active) |
| O=C(O)c1cccc2c1-c1ccc(Cl)cc1C2 | 108% |

| Compound | growth |
| --- | --- |
| CCc1ccc(CCC(=O)Nc2ncc(Cc3ccccc3)s2)o1 | 28.1% |
| CN(C)CCCC(=O)Nc1ccc(Cn2nnc3c2C(=O)c2nnn(Cc4ccc(NC(=O)CCCN(C)C)cc4)c2C3=O)cc1 | -62.7% (active) |
| C[C@]12CC[C@@H]3c4cc(O)c(O)cc4CC[C@H]3[C@@H]1CC[C@@H]2O | 72.1% |
| COc1ccc(-c2csc(NC(=O)CO[N+](=O)[O-])n2)cc1 | 113% |
| Oc1ccc(Nc2nccc(-c3ccc4ccccc4c3)n2)cc1 | 20.7% |
| COc1ccc(-c2cc(-c3cccnc3)nc3sc4c(=O)n(-c5ccc(C)cc5)nnc4c23)cc1OC | 88% |
| COc1cc(NC2CCC(=O)N2c2ccc(Cl)cc2Cl)cc(OC)c1OC (stereo not given) | 110% |
| COc1ccc(/C=N/NC(=O)c2ccc(S(C)(=O)=O)cc2)cc1OC | 100% |
| CCCCCCCC[C@@H](O)CC(=O)N[C@@H](CC(N)=O)C(=O)N[C@@H](CCC(N)=O)C(=O)N[C@@H](CC(=O)c1cc(C)cc(O)c1C(=O)c1c(O)cccc1O)CC(C)C | 3.34% (active) |
| COC(=O)[C@]1(C)CC[C@]2(C)CC[C@]3(C)C(=CC(=O)[C@@H]4[C@@]5(C)CCC(=O)NC(C)(C)[C@@H]5CC[C@]43C)[C@@H]2C1 | -49.5% [100 µM] (active) |
| CCCCCCCCCCN=C(c1ccc(N(C)C)cc1)c1ccc(N(C)C)cc1 | -8.69% (active) |
| CCc1c(Nc2ccc(C)cc2)nc(N)[nH]c1=O | 94.5% |
| COc1cc2cc(Oc3ccc(NC(=O)Nc4ccc(Cl)c(C(F)(F)F)c4)cc3)c(C)nc2cc1OCCN1CCCCC1 | -72.3% (active) |
| COC(=O)[C@@H]1CCCN1C(=O)[C@@H]1CCCN1C(=O)[C@H](Cc1ccccc1)NC(=S)Nc1cc(C(F)(F)F)cc(C(F)(F)F)c1 | 89% |
| CCN1CCN(c2cc(C)c3cc(NC(=O)c4ccc(OC)c(OC)c4)ccc3n2)CC1 | 1.89% (active) |
| COc1ccc(C2Nc3ncnc(N)c3N=C3c4ccccc4C(=O)C32)cc1 (stereo not given) | 86.1% |
| Nc1c(C(=O)Nc2cccc(C(F)(F)F)c2)sc2nc3c(cc12)C(O)CCC3 (stereo not given) | 22.4% |
| O=C1[C@@H]2Cc3c([nH]c4ccccc34)[C@H](c3ccc(Br)cc3)N2C(=O)CN1C1CCN(Cc2c(Cl)cccc2Cl)CC1 | 95.9% |
| COc1cc(-c2nn(C(C)(C)C)cc2-c2ccnc(NCCCNS(=O)(=O)c3ccccc3)n2)ccc1Cl | 67.3% |
| COc1ccc(-c2nc(Nc3cc(C)[nH]n3)c3ccccc3n2)cc1 | 47.3% |
